# SKN-1 block – inhibitors of C. elegans SKN-1; inhibition, % at 21.8 µM; AID 624304; C. elegans VP596 Pgst-4::GFP/RFP ratio, acrylamide-induced, 24 h; 360,000 tested, 0.49% active;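 active means interference check ratio from 0.5 to 1.5 plus GFP to RFP signal ratio inhibition reaching or exceeding a fixed threshold, cut at about 30% in these data, passing the limit was not always enough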
# MEKK2wt PB1 HTS – raises or lowers MEK5 binding to wildtype human MEKK2 PB1 domain; 290,000 tested, 1.1% active; Q9Y2U5; binding response (% of control), % at 10 µM; bead flow cytometry, Alexa488-MEK5 binding to MEKK2 WT; actives lie on both sides; AID 1531; in the data active means binding response below about 67% or above about 130%
# NRP1-CendR mod – NRP-1/CendR interaction modulation. inhibition, % at 25 µM. FAM-RPARPAR peptide binding to NRP-1, fluorescence polarization. 360,000 tested, 0.85% active. AID 602438;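 active means inhibition or corrected inhibition above about 18%, plus a signal ratio from 0.5 to 1.5, limit read from the data, passing the limit was not always enough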
# MEKK2mut PB1 HTS – signal of MEK5 binding to mutant human MEKK2 PB1 domain; bead flow cytometry, Alexa488-MEK5 binding to MEKK2 mutant; percent response, % at 10 µM; 290,000 tested, 0.35% active; AID 1530; in the data active means percent response above about 24%, passing the limit was not always enough
# MEKK3 PB1 HTS – modulators (inhibitors or enhancers) of MEK5 binding to human MEKK3 PB1 domain | binding response (% of control), % at 10 µM | bead-based flow cytometry, Alexa488-MEK5 binding to MEKK3; actives lie on both sides; 0 = blocked by unlabeled MEK5, 100 = vehicle | AID 1529 | 290,000 tested, 1.4% active | Q99759;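 active means binding response more than 3 SD above or below the average of its plate-row segment, actives on both sides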;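 further: Alexa488 bead fluorescence after subtracting the streptavidin-only scavenger bead signal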
# Target sequence (Q99759 whole entry, looked up, the tested form may be a part): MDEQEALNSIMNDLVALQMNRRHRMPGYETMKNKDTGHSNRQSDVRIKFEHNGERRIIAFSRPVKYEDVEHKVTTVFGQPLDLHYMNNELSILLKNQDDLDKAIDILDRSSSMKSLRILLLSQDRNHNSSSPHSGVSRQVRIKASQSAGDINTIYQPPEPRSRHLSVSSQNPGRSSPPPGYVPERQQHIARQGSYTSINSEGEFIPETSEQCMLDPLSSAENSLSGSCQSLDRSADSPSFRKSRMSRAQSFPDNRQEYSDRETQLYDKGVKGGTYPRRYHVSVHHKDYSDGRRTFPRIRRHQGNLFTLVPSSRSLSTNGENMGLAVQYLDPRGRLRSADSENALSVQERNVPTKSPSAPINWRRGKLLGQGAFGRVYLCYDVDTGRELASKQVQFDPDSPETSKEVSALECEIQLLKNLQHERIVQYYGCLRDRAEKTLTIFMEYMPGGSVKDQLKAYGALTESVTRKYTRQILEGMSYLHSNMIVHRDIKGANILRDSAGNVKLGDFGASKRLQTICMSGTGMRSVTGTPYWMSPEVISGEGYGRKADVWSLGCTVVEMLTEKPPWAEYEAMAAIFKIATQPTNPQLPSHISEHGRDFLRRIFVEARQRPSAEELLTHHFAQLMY
# * = called active by the depositor; . = no result shown; [ ] = dose if it differs, or a comment. Compounds with a hit are over-represented: about 3.2% of the library has one in this group of screens.
SMILES,SKN-1 block,MEKK2wt PB1 HTS,NRP1-CendR mod,MEKK2mut PB1 HTS,MEKK3 PB1 HTS
O=C(NCC(=O)N(Cc1cccs1)C(C(=O)NC1CCCCC1)c1ccncc1)c1ccco1 (stereo not drawn),42*,100,-2,2,108
O=C1NN(c2cccc(Br)c2)C(=O)/C1=C/c1ccc(-c2cc([N+](=O)[O-])ccc2O)o1,9,29*[inhibitor],-18,-15,36*[inhibitor]
Cc1cccc(OCC(=O)Nc2ccc(S(=O)(=O)Nc3ccccn3)cc2)c1,-3,103,7,0,103
C=C1CCN([C@@H](CC(C)C)C(=O)O)S(=O)(=O)c2ccccc21,12,102,25*,-1,99
COCCn1c(SCC(=O)Nc2ccc(C)cc2)nc2c(oc3ccccc32)c1=O,11,101,-9,0,113
Cc1nn(C)cc1S(=O)(=O)Nc1cccc(Cl)c1,0,95,-3,-1,97
Cc1ccc(C)c(N(CC(=O)NCCc2ccccc2)C(=O)CCC(=O)Nc2ccccn2)c1,-1,98,6,-1,96
COc1ccc(-n2nnnc2SCC(=O)N(C)C2CCS(=O)(=O)C2)cc1 (stereo not drawn),2,.,26*,.,.
Cc1cc2cc(CN(Cc3cccs3)C(=S)NCc3ccco3)c(=O)[nH]c2cc1C,11,96,4,-2,94
O=C1C2C(C(=O)N1Cc1cccnc1)C1C=CC2C12CC2 (stereo not drawn),41*,115,2,7,109
O=C(NCc1ccc2c(c1)OCO2)C(=O)NCC1OCCCN1S(=O)(=O)c1ccccc1 (stereo not drawn),9,.,-10,.,.
CCCCNC(=O)[C@H]1C[C@H]1[C@@H](O)[C@H](CO)NC(=O)[C@H](CC(C)C)NC(=O)OC(C)(C)C,8,106,34*,0,100
COc1ccccc1NC(=S)NCCc1ccccc1,29,103,30*,1,103
C[C@@H](NC(=O)c1nc[nH]c1C(=O)NCCCCCNC(=O)OC(C)(C)C)c1ccccc1,18,.,7,.,.
CN1CCN(C(=O)c2ccccc2N(Cc2ccccc2)S(C)(=O)=O)CC1,40*,103,2,4,103
CC(/C=N/N1CCN(c2ccccn2)CC1)=C\c1ccccc1,67*,111,0,3,100
C[C@H](C(=O)CC(=O)OC(C)(C)C)[C@H](O)c1ccccc1,-4,99,18,6,103
C/C=C(/C)C(=O)O[C@@H]1[C@H](OC(C)=O)c2c(ccc3ccc(=O)oc23)OC1(C)C,-7,97,3,5,108
CC(C)(SC(=S)N1CCCCCC1)C(=O)O,7,83,-2,-13,93
COc1cccc(CNC(=O)[C@@H]2CCCN2C(=O)[C@@H]2CCCN2C(=O)c2cccs2)c1,-1,.,-7,.,.
O=C(Nc1ccccn1)c1cccc(S(=O)(=O)N2CCCC2)c1,6,97,2,-4,82*[inhibitor]
CC1(Cc2cccc(C(F)(F)F)c2)C(=O)Nc2ccc(-c3ccc(F)c(Cl)c3)cc21 (stereo not drawn),40*,.,-6,.,.
O=C1c2cccc3c([N+](=O)[O-])ccc(c23)C(=O)N1CCc1ccccn1,-6,109,-11,12,108
C=CCn1nc(C(=O)Nc2ccc(OC)cc2)cc1-c1sc(NC(=O)c2ccccc2)nc1C,0,.,-15,.,.
CC(=O)Nc1ccc(-c2ccnc3c2CC(C(=O)NCc2ccccc2)O3)cc1 (stereo not drawn),-9,.,-4,.,.
SMILES,SKN-1 block,MEKK2wt PB1 HTS,NRP1-CendR mod,MEKK2mut PB1 HTS,MEKK3 PB1 HTS
Clc1ccccc1/C=N/NC1=Nc2cccc3cccc1c23,16,102,-21,2,106
Cc1ccn2c(C(C)O)nnc2c1 (stereo not drawn),5,.,-2,.,.
COc1ccc(S(=O)(=O)n2ccc(-c3ccc(OCCN(C)c4ccccn4)cc3)n2)cc1,45*,109,-2,4,106
COc1cc(C(=O)NCC(=O)NNC(=O)CN(C)S(=O)(=O)c2ccc(Cl)cc2)cc(OC)c1OC,12,.,27*,.,.
COc1ccccc1NC(=O)NC(N)=O,1,110,0,2,109
Cc1cc(=O)[nH]c2nc3ccccc3n12,25,.,12,.,.
OCCCc1n[nH]c(=S)n1-c1ccccc1,-4,82,23*,-13,88
Cc1ccc(-n2c(C)cc(C)c(C#N)c2=O)cc1C,8,99,30*,-3,101
CC[C@@]1(C(=O)OC)N[C@H](CN(C)S(=O)(=O)c2ccc(C(F)(F)F)cc2)[C@@H]2C(=O)N(C)C(=O)[C@@H]21,-6,.,-8,.,.
O=C(CCS(=O)(=O)c1ccc(Br)s1)N1CCc2ccccc21,3,113,34*,5,108
O=c1[nH][nH]c2c1[C@H](CCc1cccc(Cl)c1)O[C@H](C1CCCC1)C2,-10,.,2,.,.
O=C(CCC(=O)N1CCOc2ccc(Cl)cc21)NCCCN1CCN(c2ccccc2F)CC1,2,114,8,4,103
C[C@@H]1CN([C@H](C)CO)C(=O)c2cc(Br)cnc2O[C@H]1CN(C)C(=O)Cc1ccccc1,-8,.,6,.,.
COc1ccc(CNc2n[nH]c(NCc3ccc(OC)c(OC)c3)n2)cc1OC,-2,102,20*,1,103
COc1cccc(NC(=O)C2(C)CCN2C(=O)CCc2ccc(Cl)cc2Cl)c1 (stereo not drawn),7,.,-6,.,.
CC1=C(C)CC(C(=O)Nc2nc(-c3ccc(F)cc3)c(C)s2)C(C(=O)O)C1 (stereo not drawn),-4,98,4,-3,95
O=C(Nc1ccc2snnc2c1)N1CCSCC1,39*,101,14,-4,95
CCC1S/C(=N/N=C/c2ccco2)N(Cc2ccccc2C)C1=O (stereo not drawn),-9,102,4,-2,98
O=C(Nc1ccc(Cl)c(C(F)(F)F)c1)c1ccco1,44*,88,-4,-9,83
CC1=C(C(=O)N2CCOCC2)CC(CC(=O)NCCc2ccccn2)C(=O)N1Cc1ccccc1 (stereo not drawn),13,.,26*,.,.
CCOc1ccc(C2C(C(=O)c3ccc(C)o3)=C(O)C(=O)N2c2cc(C)on2)cc1OC (stereo not drawn),3,103,21*,8,101
Cc1cc(/C=C(\C#N)C(=O)OCC#N)c(C)n1CC(C)C,-2,97,33*,-3,97
O=C(Nc1ccc2nc(-c3ccccc3)[nH]c2c1)c1cccs1,39*,104,2,1,101
Cc1cc(C)c(OCC(=O)OCC(=O)NCc2ccco2)c(C)c1,3,.,-21,.,.
Cc1cccc(C)c1OCc1cc(C(=O)N2CCN(C3CCCC3)CC2)no1,50*,102,-8,6,102
O=C(Nc1ccc(C2CC2(Cl)Cl)cc1)c1ccccc1Br (stereo not drawn),47*,90,-2,-3,89

# Compound activity deposited in PubChem by several laboratories.
